The structures appear in SMILES notation. In all, about 160,000 compounds went through this assay and about 310 (0.19%) were called active. The list comes from a sample in which actives are over-represented; it also holds similar structures and randomly drawn compounds. Unmarked numbers belong to inactive results. Cut-off read from the data, not from the text of the source: active = inhibition above about 30%; inactive = the rest.

The experiment deals with 14-3-3 protein gamma (Homo sapiens) (UniProt P61981). Briefly: 14-3-3 gamma/Raf peptide interaction modulators – biochemical, fluorescence polarization, primary screen (AID 422).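 Note: 0% = protein plus tracer without compound and 100% = blank with tracer alone.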 The following applies: FP, 14-3-3gamma / TMR-pS259-Raf peptide binding; at 40 µM; hits give high values. For orientation: Fluorescence polarisation rises when a labelled molecule tumbles more slowly, as on binding a larger partner.
Chain of 14-3-3 protein gamma (Homo sapiens) (P61981 whole entry, looked up): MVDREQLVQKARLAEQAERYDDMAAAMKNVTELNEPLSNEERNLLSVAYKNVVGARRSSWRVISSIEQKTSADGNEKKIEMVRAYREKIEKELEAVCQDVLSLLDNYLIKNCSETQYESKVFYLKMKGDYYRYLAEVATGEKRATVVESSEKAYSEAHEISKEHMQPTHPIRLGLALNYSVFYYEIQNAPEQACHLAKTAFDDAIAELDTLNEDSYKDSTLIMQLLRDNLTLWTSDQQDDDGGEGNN
Take `CCN1C(=O)c2cccc3c(S(=O)(=O)NC4CC(C)(C)NC(C)(C)C4)ccc1c23`: the inhibition was -11.1%.

For the molecule `O=C(Nc1c2c(nn1-c1ccc(F)cc1)CSC2)c1cccc(F)c1`, the inhibition was -4.31%.

Regarding `COc1cc(C2Nc3ccccc3NC3=C2C(=O)CC(c2ccccc2Cl)C3)cc(Cl)c1O` (centres undefined), the inhibition was -12.8%.

In the case of `COc1ccc(CCNC(=O)c2cc(Cl)ccc2OC)cc1`, the inhibition is -6.62%.

Regarding `O=C(Nc1ccc(-c2nc3ccc(NC(=O)c4ccc(Br)o4)cc3[nH]2)cc1)c1ccc(Br)o1`, the inhibition was -23.6%.

In the case of `Clc1ccc2nc(-c3ccsc3)c(NC3CCCCC3)n2c1`, the inhibition is 1.17%.

Consider `COc1ccc(CN2CCN(S(=O)(=O)c3cc(Br)c(Br)s3)CC2)c(OC)c1OC`, for which the inhibition was -1%.

Take `CCOCCn1cnc2sc(C(=O)N3CCN(c4ccccn4)CC3)c(C)c2c1=O`: the inhibition was 1.28%.

Consider `Cc1cc(OCC(=O)Nc2sc3c(c2C(N)=O)CCCC3)ccc1[N+](=O)[O-]`, for which the inhibition was -9.64%.

For the molecule `CCCCNC(=O)c1c[nH]c2ccc(S(=O)(=O)Nc3cccc(OC)c3)cc2c1=O`, the inhibition was -22.6%.

As to `CCN(CC)c1ccc2cc(C(N)=O)c(=Nc3ccc(C(N)=O)cc3)oc2c1`, the inhibition is 3.05%.

Turning to `COc1cc([N+](=O)[O-])ccc1NC(=O)C1CC(=O)NC(=Nc2ccc(C)cc2)S1` (centres undefined), the inhibition was 1.95%.

As to `CCOC(=O)C1CCN(S(=O)(=O)c2ccc(I)cc2)CC1`, the inhibition is -2.44%.

Regarding `O=C(Nc1nc(-c2cccs2)cs1)c1ccc(S(=O)(=O)N2CCc3ccccc3C2)cc1`, the inhibition was -43.5%.

On to `CC(C)CCOC(=O)c1c2c(n3ccccc13)C(=O)c1ccccc1C2=O`, for which the inhibition is 34.6% (active).

For `CN(C)c1ccc(Nc2cc(N3CCCC3)c3noc4c3c2C(=O)c2ccccc2-4)cc1`, the inhibition is -88.4%.

Take `S=c1[nH]ncn1-c1cccnc1`: the inhibition was 40.8% (active).

With `CCC(=O)N1CCc2cc(OC)c(OC)cc2C1COc1cccc(C(F)(F)F)c1` (centres undefined), the inhibition is -6%.

Regarding `O=[N+]([O-])c1ccc(N2CCN(S(=O)(=O)c3ccc4ccccc4c3)CC2)cc1NCc1ccco1`, the inhibition was -5.05%.

Turning to `O=C(Cn1cnc([N+](=O)[O-])c1)C1CC1`, the inhibition is 7.38%.

For `COC(=O)c1ccc2c(c1N)C(=O)c1ccccc1C2=O`, the inhibition is -200%.

For `CN(Cc1ccccc1)S(=O)(=O)c1ccc2c(c1)CCN2C(=O)C1CCC1`, the inhibition was -4.53%.

For `CC(=O)OCC#CCSc1nc2ccccc2o1`, the inhibition was -1.9%.

On to `O=C(CN1CCCN(S(=O)(=O)c2ccc(Br)cc2)CC1)Nc1ccccc1F`, for which the inhibition is -7.48%.

In the case of `CCC(C)Nc1ncnc2c1cnn2-c1cccc(C)c1` (centres undefined), the inhibition was 2.9%.

As for `CN1CCc2c(n(-c3ccccc3)c3ccccc23)C1=O`, the inhibition is -14.8%.

Consider `CCN(CC)C(=O)CSc1nc2ccccc2n1S(=O)(=O)c1cccc([N+](=O)[O-])c1`, for which the inhibition was -1.43%.

Consider `COc1cc(NS(=O)(=O)c2c(C)n[nH]c2C)cc(OC)c1`, for which the inhibition was -0.99%.

Consider `CC1=C(C(=O)OCCc2ccccc2)C(c2cccc([N+](=O)[O-])c2)NC(=O)N1` (centres undefined), for which the inhibition is -4.75%.

Regarding `COc1ccc(CSc2n[nH]c(C)n2)cc1Cl`, the inhibition is -0.37%.

On to `O=C1c2cccc3cccc(c23)C(=O)N1c1cccc(O)c1`, for which the inhibition is -4.23%.

Regarding `CC(=O)CCC=C(C)CCC=C(C)C`, the inhibition is -6.82%.

With `Cc1ccc2c(c1)-c1cccc3cccc(c13)C2=O`, the inhibition is 3.94%.

For `CCCCNC(=O)C1c2ccccc2C(=O)N(C)C1c1c[nH]c2ccccc12` (centres undefined), the inhibition was -0.96%.

In the case of `CCCCOC(=O)c1cc(-c2ccccc2)nc2ccc(Br)cc12`, the inhibition was 2.65%.

Regarding `CC1=C(C(=O)OCC2CCCO2)C(c2ccccc2Cl)C2=C(CCCC2=O)N1` (centres undefined), the inhibition is -2.91%.

For the molecule `COc1cc(NS(=O)(=O)c2ccc3c(c2)CCN3C(C)=O)cc(OC)c1`, the inhibition was 0.2%.

Take `CCc1ccc(OCCSc2nc3ccccc3c(=O)[nH]2)cc1`: the inhibition was -1.81%.

For `COc1ncnc2c1N=C1CC(C)(C)CC(N)=C1S2`, the inhibition was 56.3% (active).

As to `C=C(C)Cn1c(-c2ccc(N(C)C)cc2)nc2ccccc21`, the inhibition was -2.28%.

As for `O=C(c1ccco1)N1CCN(c2cccc(Cl)c2)CC1`, the inhibition is -9.3%.

For `Cc1[nH]c2ccccc2c1C(=O)CSc1nc2ccccc2s1`, the inhibition was -9.51%.

For the molecule `O=C(NC1CCCCCCCCCCC1)c1cnc2n(c1=O)CCS2`, the inhibition is -1.96%.

Consider `Cc1cc2c(c(=O)[nH]1)C(=O)NC2=O`, for which the inhibition is -1.31%.

Take `CC1CC(C)CN(C(=O)c2cc3c(=O)oc4ccccc4c3s2)C1` (centres undefined): the inhibition is -6.3%.

For the molecule `COc1cc2ccccc2cc1C(=O)Nc1nc(-c2c(OC)ccc3ccccc23)cs1`, the inhibition is -0.5%.

Regarding `O=c1cc(-c2ccccc2)nc(SCCOc2ccc(Cl)cc2)[nH]1`, the inhibition is -2.33%.

In the case of `CCOc1ccccc1C(=O)Nc1ccc(I)cc1C`, the inhibition was -132%.

For the molecule `CCSCCSc1nc(C)cc(C)n1`, the inhibition was -17.9%.

On to `COc1ccccc1CNC(=O)c1cc(-c2ccc(Br)s2)nc2ccccc12`, for which the inhibition was -1.85%.

In the case of `CSc1nnc2c(n1)OC(c1ccccc1Cl)Nc1ccccc1-2` (centres undefined), the inhibition is 31.9% (active).

In the case of `CCC(C(=O)Nc1c2c(nn1-c1ccc([N+](=O)[O-])cc1)CSC2)c1ccccc1` (centres undefined), the inhibition was -13.7%.

`COc1ccc(N=Cc2c(O)[nH]c3ccccc23)cc1OC`: the inhibition is -6.05%.

Consider `COc1ccc(N2C(=O)CCC(C(=O)Nc3ccc(Br)cc3C)C2c2ccc(OC)c(OC)c2)cc1` (centres undefined), for which the inhibition was -9.11%.

Regarding `CCOC(=O)c1sc2ncnc(N3CCCC(C(=O)OCC)C3)c2c1C` (centres undefined), the inhibition is -2.94%.

As for `CCCCNC(=O)C1CCC(=O)N1CCc1ccccc1` (centres undefined), the inhibition is -1.84%.

As to `O=C1c2cccc3c(N=Cc4ccccc4O)ccc(c23)C(=O)N1c1ccccc1`, the inhibition was 31.4% (active).

As for `Cc1cc(N2CCOCC2)nc2ccc(NC(=O)c3ccc(F)cc3)cc12`, the inhibition was -5.58%.

As to `Cc1c(Cl)cccc1NC(=O)c1cc(S(=O)(=O)N2CCC(C)CC2)ccc1F`, the inhibition was -5.5%.

As usually defined, the inhibition is the relative decrease from the control value, in per cent.

Source of the values: PubChem BioAssay AID422 (Emory University Molecular Libraries Screening Center, 2006).
